From PubChem BioAssay
This is a sample that favours compounds with a hit; in the whole collection about 11% have one here.
Pf growth 48h: inhibits P. falciparum growth in the first generation, 48 h. P. falciparum luciferase growth in erythrocytes, 48 h. Potency, µM (series often up to 28.7 µM), for inactives: at the top dose activity change, negative = inhibition, usual class: inhibitors. hit rate 5.9% among 310,000. AID 504832; further: on the % scale 0 is the no-effect control and ±100 the full control effect
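A one-generation exposure of luciferase-tagged malaria parasites in RPMI 1640/Albumax erythrocyte culture, 37 C and 5% CO2. Inhibition is inferred from decreased luminescence after adding detection reagent.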
Sm TGR block: S. mansoni TGR enzyme inhibition. Q962Y6. Potency, µM (top dose mostly 114 µM), for the others: at the top dose activity change, negative = inhibition, hits mostly inhibitors. hit rate 3% among 360,000. AID 485364. purified TGR, DTNB reduction, TNB absorbance 405 nm; further: on the % scale 0 is the no-effect control and ±100 the full control effect; nearly all actives have a fitted effect of over 60% in size
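Kinetic colorimetric format: TGR-catalysed, NADPH-driven DTNB reduction monitored via TNB absorbance. Enzyme dispensed at 20 nM; compound exposure 15 min at room temperature before reaction start.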
AMA1 RON2 block: AMA1-RON2 (P. falciparum) interaction inhibition; AlphaScreen AMA1-biotinylated RON2 peptide binding; Potency, µM (top dose mostly 58.2 µM), for the others: at the highest dose activity change, negative = inhibition, hits mostly inhibitors; hit rate 0.2% among 360,000;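 further: 0% = vehicle wells and -100% = peptide control; nearly all actives have a fitted effect of over 45% in size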
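AMA1 (3D7) with his tag at 25 nM final met compounds first, then biotinylated RON2 peptide at 25 nM; detection used donor plus acceptor beads, 10 µg/mL apiece, read by AlphaScreen after 30 min at room temperature.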
NS1 inh: blocks influenza NS1 protein function | hit rate 0.4% among 270,000 | AID 2326 | Potency, µM (titrated, usually from 46.1 µM), inactives show at the top dose activity, positive = more growth; calls by dose curve; further: actives are rising curves; nearly all actives have a fitted effect of over 50% in size
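Growth recovery, yeast-based: influenza A NS1 expressed in S. cerevisiae causes slow growth, and suppressors are detected by OD600. The parent strain without NS1 is used as positive control.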
Pf growth 96h: P. falciparum growth inhibition at 96 hour, primary screen for plastid delayed-death inhibitors; P. falciparum luciferase reporter growth, 96 h; Potency, µM (doses to about 28.7 µM), inactives show at the highest dose activity change, negative = inhibition, hits mostly inhibitors; hit rate 6.9% among 320,000; AID 504834; further: on the % scale 0 is the no-effect control and ±100 the full control effect
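Parasite growth measured via integrated firefly luciferase reporter in P. falciparum. Infected erythrocytes at 2% hematocrit, 0.05% parasitemia final were treated 96 hours at 37 C under 5% CO2, and luminescence was read.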
* = called active by the depositor; ? = inconclusive; · = no result given. Unless noted, the call rests on the fitted dose curve; in most records, active means well fitted curve in the direction sought with a large enough effect; inconclusive means small, poorly fitted or top-dose-only effect, or another doubt; inactive means no such curve, though single readings can be large; an effect the other way counts as inactive or inconclusive. Potency means the concentration at half of the fitted maximal effect.

SMILES	Pf growth 48h	Sm TGR block	AMA1 RON2 block	NS1 inh	Pf growth 96h
CC(C)CCC(CCNCc1ccccn1)c1ccc(Cl)cc1 (centres undefined)	3.29µM*	-14.7%	51.6%	-3.7%	3.29µM*
COCCN=c1scc(-c2ccc3c(c2)NC(=O)CO3)n1/N=C(\C)c1ccc(O)cc1	10.4µM*	0.0%	3.5%	9.7%	?
CCN(CC(=O)NCc1ccc(Cl)cc1)Cc1cc(=O)n2ccsc2n1	11.2%	-10.3%	27.5%	·	?
CCN(CC)S(=O)(=O)c1ccc2oc(SCC(=O)Nc3cc(C)on3)nc2c1	?	5.4%	34.6%	·	2.08µM*
CCOc1ccccc1NC(=O)C(C)N1C(=O)c2ccccc2S1(=O)=O (centres undefined)	2.2%	-19.1%	-5.5%	·	7.9%
CCc1c(C)nc2c(C#N)c[nH]n2c1=O	-1.8%	13.3%	9.3%	1.1%	0.522µM*
Cc1ccc(CC2CC(=O)N(Cc3ccco3)C2=O)cc1 (centres undefined)	-0.3%	12.6µM*	-7.0%	-6.6%	18.5%
CCN1c2ccccc2-c2nc3ccccc3n2C1c1ccccn1 (centres undefined)	?	0.0%	14.5%	-148.0%	?
COCCOC(=O)C1=C(C)NC(=O)N(C(C)=O)C1c1ccc(Cl)cc1 (centres undefined)	?	-1.1%	-2.4%	-10.1%	2.33µM*
COc1cccc(C#Cc2c(CO)[nH]c3ccccc23)c1	?	31.6µM*	-5.7%	·	?
Cc1cc(Nc2ccc(Cl)cc2)nc(N)n1	?	-30.1%	2.3%	7.1%	2.62µM*
Cc1cc(C(=O)NNCc2ccccc2)no1	4.5%	-12.1%	0.9%	·	11.9%
CC[N+](CC)(CC=C(C)C)CC(=O)OC	7.2%	-1.0%	0.0%	3.2%	?
COCCS(=O)(=O)N(Cc1ccccc1)[C@H](C(=O)OC)C(C)C	·	·	5.3%	·	·
C=CCOc1c(OC)cc(/C=N/Nc2cccc(C(=O)O)c2)c(Br)c1Br	50.1%	56.2µM*	-4.8%	-15.1%	42.7%
Cc1ccc(S(=O)(=O)n2ccc3c(OCCOCCSCC(NC(=O)OC(C)(C)C)C(=O)O)cccc32)cc1 (centres undefined)	?	-20.2%	-2.0%	14.5%	9.28µM*
COc1ccc(-c2nc3ccc(C(=O)NCC(OC)OC)cc3nc2-c2ccc(OC)c(OC)c2)cc1OC	4.15µM*	5.6%	-0.8%	-4.0%	13.0%
Cc1ccc(C(=O)NC2CC2)cc1S(=O)(=O)N1CCOCC1	?	-13.6%	1.2%	·	-78.3%
Nc1nc(-c2ccc(Cl)cc2)cc(C(F)(F)F)n1	26.7%	1.4%	0.2%	4.9%	7.38µM*
NC(=O)c1ccccc1NS(=O)(=O)c1ccc2c(c1)OCCO2	·	3.6%	4.4%	-2.3%	-2.7%
COc1ccccc1-c1noc(-c2ccc(NCc3cccnc3)c([N+](=O)[O-])c2)n1	·	-1.6%	·	·	·
COc1ccc(N2CCN(C(=O)c3ccc(CS(=O)(=O)c4ccccc4C)o3)CC2)cc1	13.4%	-23.3%	-0.7%	-20.9%	10.4µM*
N#Cc1ccc(OCC(=O)N2CCN(S(=O)(=O)c3ccc(Cl)s3)CC2)cc1	?	-12.2%	-4.6%	·	?
Cc1cc(NC(=O)c2cc(-c3ccc(Cl)cc3)on2)nn1Cc1ccc(Cl)cc1	·	-5.4%	·	·	·
Cc1cc(C(=O)OCC(=O)NCc2ccco2)c(C)n1-c1ccc(F)cc1	8.28µM*	?	-1.5%	-16.5%	?
SMILES	Pf growth 48h	Sm TGR block	AMA1 RON2 block	NS1 inh	Pf growth 96h
O=C(NCc1ccccc1Cl)c1cccc(OC2CCN(C(=O)C3CC3)CC2)c1	0.0%	?	2.8%	-21.9%	8.28µM*
N#Cc1ccccc1NC(=O)Cn1cnc2onc(-c3cccc(F)c3)c2c1=O	·	-0.5%	·	·	·
C#Cc1ccc(CN2CCCC(C(=O)Nc3ccccc3Oc3cccnc3)C2)cc1 (centres undefined)	10.4µM*	-1.1%	-14.3%	-16.1%	-18.7%
O=C(/C=C/c1ccco1)NC(=S)Nc1ccc(C(=O)O)cc1	·	7.08µM*	-9.2%	3.5%	39.1%
COc1cccc(CNC(=O)C2CCN(C(=O)N3CCOc4ccc(Cl)cc43)CC2)c1OC	·	-16.9%	·	·	·
CCN(CC)CCN(Cc1cc2cc3c(cc2[nH]c1=O)OCCO3)C(=S)NCC(C)C	?	?	-3.5%	13.4%	?
Cc1ccc2ccc(C(Nc3ccccc3)c3ccccc3)c(O)c2n1 (centres undefined)	·	·	46.7%	·	·
Cc1ccccc1-n1c(SCC(=O)c2cc(C)n(C)c2C)nnc1-c1cccnc1	·	-22.3%	-14.5%	15.8%	?
CC(=O)Nc1nonc1-c1nnc(SCc2ccccc2)n1C	·	2.1%	·	·	·
COC(=O)Cn1cc(C(=O)c2ccccc2F)c2ccccc21	6.9%	-12.9%	-2.3%	-49.4%	1.65µM*
COC(=O)c1ccc(C(=O)OC)c(NC(=O)c2cnn3c(C(F)F)cc(-c4ccccc4)nc23)c1	·	16.3%	·	·	·
O=C(Nc1cccc(S(=O)(=O)N2CCCCC2)c1)C1=NN(c2ccccc2)C(=O)CC1	5.22µM*	-13.1%	-10.7%	·	6.57µM*
CCOC(=O)C1=C(C)N=c2s/c(=C\c3ccc(OC(C)=O)c(OCC)c3)c(=O)n2C1/C=C/c1ccccc1 (centres undefined)	10.4µM*	7.5%	35.7%	?	20.3%
O=C(NCc1ccco1)c1cccc(S(=O)(=O)N2CCCCC2)c1	?	25.1µM*	-5.1%	-3.5%	·
COc1cc(OC)c2c(c1O)OC(c1ccccc1)CC2=O (centres undefined)	31.5%	50.1µM*	?	2.5%	9.3%
O=C(Nc1cccc(Cl)c1N1CCCC1)c1ccc(Br)o1	1.6%	-1.6%	-17.6%	-9.2%	·
C[C@@H]1CN([C@@H](C)CO)C(=O)CCCn2nncc2CO[C@H]1CN(C)S(=O)(=O)c1cn(C)cn1	·	·	17.3%	·	·
O=C(NCc1ccccn1)Nc1ccc(Br)cc1Cl	50.4%	2.4%	2.9%	-15.9%	9.28µM*
CN(C)C(=S)c1ccc(N(C)C)cc1	43.3%	-3.5%	-2.9%	8.8%	21.1%
CCc1ccc2oc(=O)cc(CN3CCOCC3)c2c1	-12.7%	6.3%	-4.1%	-4.3%	·
Cc1cc(C)n(-c2ccc(NC(=O)C3CCN(Cc4ccc(C)o4)CC3)cc2)n1	13.1µM*	?	3.0%	2.7%	14.7µM*
CC(C)N(CCCNC(=O)C1CCN(C(=O)c2cc3sccc3n2C)CC1)Cc1ccccc1	?	-5.3%	8.0%	-16.4%	11.7µM*
NNC(=O)CN1C(=O)Nc2ccc(Br)cc2C1c1ccccc1 (centres undefined)	?	-12.8%	1.0%	?	72.9%
Cc1ccccc1N(Cc1cc(=O)[nH]c2ccccc12)C(=O)C(C)C	14.7µM*	23.2%	0.0%	-1.2%	?
CCOC(=O)c1ccccc1NC(=O)CSc1ncc(CO)n1Cc1ccc(C)cc1	·	-8.4%	·	·	·
